In ChEMBL document CHEMBL3988442, “University of Dundee, Small-Polar-MMV Screening Library” (2021):
In all, about 48,000 compounds went through this assay and about 13,000 (27%) showed an effect of 50% or more. The list shows a part of the results.

test system: Wolbachia pipientis; test: Anti-Wolbachia Cell-Based Screen; assay type: functional; design: scale not given: in the data most compounds retested in dose-response had high values; conditions: 5 µM

First: COCC1CC2(CCN(C(=O)c3occc3C)CC2)CO1 (stereo not given)
Second: COCC1CC2(CCN(C(=O)c3ccc(F)cc3C)CC2)CO1 (stereo not given)
The “Percent Effect” value of the first is lower: -1.906% for the first, 14.78% for the second.

First: O=S(=O)(C1CC1)N1CCC2(CC1)COC(COc1ccccn1)C2 (stereo not given)
Second: CCn1ccnc1C1CCN(c2ncnc3ccsc23)CC1
The “Percent Effect” value of the first is higher: 3.051% for the first, -4.66% for the second.

First: Cc1nc(CN(C)Cc2csc(-c3cccs3)n2)co1
Second: CN(Cc1csc(-c2cccs2)n1)C(=O)CN1CCOC1=O
The “Percent Effect” value of the first is lower: -5.147% for the first, 19.54% for the second.

Compared with `CC(C)C(C#N)N1CCN(Cc2nccn2CC(F)(F)F)CC1` (stereo not given), `COc1cccc(CN(C)C(=O)CN2CCN(c3nccs3)CC2)c1` is higher in “Percent Effect” value: -1.445% for the first, 7.332% for the second.

Going from `Cc1ccnc(N2C[C@@H]3CC[C@H](C2)N(CC2CCC2)C3=O)n1` to `CSc1nc(N)cc(N2C[C@@H]3CC[C@H](C2)N(CC2CC2)C3=O)n1`, the “Percent Effect” value falls from 15.62% to 1.257%.

Compared with `c1nc(N2CCN(Cc3nnnn3C3CC3)CC2)c2sccc2n1`, `O=C1[C@H]2CC[C@H](CN(c3ncnc4ccsc34)C2)N1CC1CC1` is higher in “Percent Effect” value: -5.403% for the first, 70.25% for the second.

Going from `CN1C(=O)[C@H]2CC[C@@H]1CN(c1ncnc3ccsc13)C2` to `O=C(O)Cn1nc(C2CC2)c2c(-c3cccs3)ccnc21`, the “Percent Effect” value rises from 78.97% to 125.7%.

Going from `CC(NC1(CNC(=O)CC(C)(C)C)CCOCC1)c1ccccc1` (stereo not given) to `O=C(Nc1nccs1)NC1CCN(Cc2ccccc2)C1` (stereo not given), the “Percent Effect” value falls from 7.994% to -7.508%.

Compared with `O=C(NCCc1cccnc1)N1CCCC1c1ccsc1` (stereo not given), `CN(Cc1cccnc1)c1nccc(N2CCN[C@H]3CS(=O)(=O)C[C@H]32)n1` is lower in “Percent Effect” value: 4.878% for the first, -2.359% for the second.

Compared with `NC(=O)CCn1nnc(-c2cc3ccccc3o2)n1`, `O=C(O)Cn1nc(C2CC2)c2c(-c3ccco3)ccnc21` is higher in “Percent Effect” value: 8.655% for the first, 121.5% for the second.

First: O=C(CN1CCOC1=O)N(Cc1ccccc1)Cc1nccs1
Second: NC(=O)C1CCN(CC(=O)N(Cc2ccccc2)Cc2nccs2)CC1
The “Percent Effect” value of the first is lower: 101.3% for the first, 113.3% for the second.

First: COc1ccc(CN(CC2CCCO2)C(=O)CN2CCOC2=O)cc1 (stereo not given)
Second: O=C(CN1CC(c2nc(-c3ccco3)no2)C1)NCC1CCCO1.O=C(O)C(=O)O (stereo not given)
The “Percent Effect” value of the first is higher: 10.27% for the first, 8.836% for the second.

First: OCCNc1cc(-c2nccnc2N2CCCC2)c2cc[nH]c2n1
Second: O=C(O)CNc1cc(-c2nccnc2N2CCCC2)c2cc[nH]c2n1
The “Percent Effect” value of the first is higher: 104.7% for the first, 94.3% for the second.

Compared with `Nc1cc(-c2cc(C(=O)O)ccc2Cl)c2cc[nH]c2n1`, `Nc1cc(-c2ccc(C(=O)O)cc2O)c2cc[nH]c2n1` is lower in “Percent Effect” value: 2.257% for the first, 1.335% for the second.

First: CN(C)CCNc1cc(-c2ncccc2O)c2cc[nH]c2n1
Second: CN(C)CCNc1cc(-c2ncccc2C(F)(F)F)c2cc[nH]c2n1
The “Percent Effect” value of the first is higher: 15.75% for the first, -6.362% for the second.

Going from `Nc1cc(-c2cc(O)cc(C(=O)O)c2)c2cc[nH]c2n1` to `Nc1cc(-c2nccnc2N2CCCC2)c2cc[nH]c2n1`, the “Percent Effect” value rises from -2.921% to 67.22%.

Going from `COc1cccc(-c2cc(NCC(=O)O)nc3[nH]ccc23)n1` to `COC(=O)C(CNC(=O)Nc1nncs1)Cc1ccc(F)cc1` (stereo not given), the “Percent Effect” value rises from -3.915% to 5.054%.

Compared with `Cc1noc(C2CN(CC(=O)NCC3CCCO3)C2)n1` (stereo not given), `Cc1cc(C)c2cc(CNCC3CCCO3)c3nn(C)c(=O)n3c2c1` (stereo not given) is lower in “Percent Effect” value: 9.756% for the first, -6.505% for the second.

First: CN(C)C(=O)c1ccc2c(c1)N(C)C(CC(=O)NC(CO)CO)CO2 (stereo not given)
Second: CC(C)N(C)CC(=O)NCC(Cc1ccc(F)cc1)C(N)=O (stereo not given)
The “Percent Effect” value of the first is lower: 0.9161% for the first, 103.5% for the second.

Compared with `Cc1cc(C)c2cc(CNC3CCCCC3)c3nn(C)c(=O)n3c2c1`, `Cc1cc(C)c2cc(CNC(C)C)c3nn(C)c(=O)n3c2c1` is higher in “Percent Effect” value: 108.3% for the first, 117% for the second.

Going from `CCCn1cnnc1CNC1CCCC1` to `O=c1[nH]c(NC2CCCC2)nc2nccc(-c3ccco3)c12`, the “Percent Effect” value rises from -7.935% to 15.07%.

First: CCn1cc(CN(C)C(=O)c2cccc(CCC(C)(C)O)c2)cn1
Second: CCOc1ccc(CC(CNC(=O)c2ccc(C)o2)C(N)=O)cc1 (stereo not given)
The “Percent Effect” value of the first is higher: -2.58% for the first, -14.58% for the second.

Compared with `COCc1ccc(C(=O)N2CCN(CC=C(C)C)[C@@H]3CS(=O)(=O)C[C@@H]32)o1`, `O=C(c1ccco1)N1CC[C@@H]2[C@H]1CCC(=O)N2c1ccccc1` is higher in “Percent Effect” value: -1.241% for the first, 9.276% for the second.

Going from `O=c1[nH]c(NC2CCCC2)nc2nccc(-c3cccs3)c12` to `O=C(Cn1cnc(-c2cccs2)cc1=O)Nc1cccnc1`, the “Percent Effect” value rises from -0.1995% to 14.09%.

Going from `N#Cc1ccc(N2CCCC(CO)(CCOc3ccccc3)C2)nc1` (stereo not given) to `CCOc1ccc(CC(CNC(=O)c2occc2C)C(N)=O)cc1` (stereo not given), the “Percent Effect” value rises from -8.429% to -2.596%.

Going from `CC(C)NC(=O)NCC(Cc1ccc(F)cc1)C(N)=O` (stereo not given) to `CC(C)S(=O)(=O)CC(=O)NCC(Cc1ccc(F)cc1)C(N)=O` (stereo not given), the “Percent Effect” value rises from 96.65% to 124.5%.

First: Cc1ccoc1C(=O)NCC(Cc1ccc(F)cc1)C(N)=O (stereo not given)
Second: NC(=O)CS(=O)(=O)Cc1ccc(F)cc1
The “Percent Effect” value of the first is higher: 7.737% for the first, 3.461% for the second.

In the case of `CC(C)c1nnc(NC(=O)Cc2ccc(F)cc2)[nH]1`, the “Percent Effect” value is reported as -66.88%.
